HIV RNase H inh-1 = blocks HIV-1 RNase H cleavage of RNA/DNA duplex; P04585; RT-RNase H RNA/DNA duplex cleavage, fluorescence; inhibition, % at 10 µM; 1.9% of 65,000 active; in the data active means inhibition above about 50%
HIV RNase H inh-2 = confirmation of HIV-1 reverse transcriptase RNase H inhibitors | 39% of 1,000 active | shares compounds with HIV RNase H inh-1 | Recombinant RT RNase H, fluorescent RNA/DNA duplex cleavage | inhibition, % at 10 µM; in the data active means inhibition above about 48%; inconclusive means no clear call, values can overlap the other calls
Active calls of the source: *. Many of the other results were omitted from the sample, so hits are more common in it than they were.

Screening CC1(C)NC(=O)N(CNc2cc(Cl)ccc2Cl)C1=O returned HIV RNase H inh-1 -67.5.
For N#CC1=C2SCN(Cc3ccccc3)CN2C(=O)CC1c1ccc2c(c1)OCO2 (stereo not given) the results were HIV RNase H inh-1 -24.5.
For O=C(CSc1nnc(C2CC2)n1Cc1ccccc1)N1CCN(S(=O)(=O)c2ccccc2)CC1 the results were HIV RNase H inh-1 -24.3.
Nc1c(C(=O)NCCN2CCOCC2)c2nc3ccccc3nc2n1-c1cccc(F)c1 was read as HIV RNase H inh-1 -13.8.
Screening Cc1oc(C(=O)O)cc1CSc1nnc(-c2ccccc2)n1C returned HIV RNase H inh-1 5.5.
Screening Oc1ccc(C(c2nnnn2C2CCCC2)N2CCc3ccccc3C2)cc1 (stereo not given) returned HIV RNase H inh-1 11.0.
Screening Cn1c(CNC(=O)Nc2cccc(Cl)c2)nnc1SCc1ccccc1 returned HIV RNase H inh-1 1.9.
`CCOC(=O)c1c(NC(=O)c2ccco2)sc2c1CCCC2` gave HIV RNase H inh-1 22.9.
For O=c1cc(CSc2nnnn2-c2ccccc2)[nH]c2[nH]n(-c3ccccc3)c(=O)c12 the results were HIV RNase H inh-1 7.3.
Screening CC(=O)OCc1c(F)c(F)c(-n2nc(C)cc2C)c(F)c1F returned HIV RNase H inh-1 3.4.
Screening CC1=C(C#N)C(c2ccoc2)C(C(=O)OCc2ccccc2)=C(N)S1 (stereo not given) returned HIV RNase H inh-1 -46.6.
CCc1ccc(CCC(=O)Nc2sc3c(c2C#N)CCCC3)o1 was read as HIV RNase H inh-1 43.1.
For CCOC(=O)c1sc(NC(=O)CSc2nnc(Cc3ccccc3)o2)c(C#N)c1C the results were HIV RNase H inh-1 90.4* and HIV RNase H inh-2 53.8*.
`O=C(CCn1c(=O)sc2ccccc21)NCCC1=CCCCC1` gave HIV RNase H inh-1 -24.5.
Cc1sc2nc(C(C)Nc3ccccc3N3CCOCC3)[nH]c(=O)c2c1C (stereo not given) was read as HIV RNase H inh-1 65.0* and HIV RNase H inh-2 78.3*.
For CCc1nnc(NC(=O)CSc2nnc(Cc3ccccc3)o2)s1 the results were HIV RNase H inh-1 -18.0.
CCOc1ccc(-c2cc3nc(C4CCN(C(=O)OC(C)(C)C)CC4)c(C(=O)O)cn3n2)cc1 was read as HIV RNase H inh-1 -6.0.
For COc1ccc(OC)c(C2CC(=O)N3CN(c4ccccc4)CSC3=C2C#N)c1 (stereo not given) the results were HIV RNase H inh-1 4.0.
`COc1ccccc1N1CCN(C(=O)c2cc(-c3cccs3)on2)CC1` gave HIV RNase H inh-1 -0.4.
`CCCn1c(=O)c(C(=O)Nc2ccncc2)c(O)c2ccccc21` gave HIV RNase H inh-1 -9.2.
For Cc1ccc2cc3cc(C(=O)NCCC(C)C)oc3nc2c1 the results were HIV RNase H inh-1 -2.2.
For CCOc1ccc2cc(C#N)c(SCC(=O)N3CCC(C)CC3)nc2c1 the results were HIV RNase H inh-1 2.9.
`O=C(CSc1nc2ccccc2[nH]1)Nc1ccccc1N1CCOCC1` gave HIV RNase H inh-1 -2.7.
COCCn1c(COc2cccc(OC)c2)nnc1SCC(=O)N1CCOCC1 was read as HIV RNase H inh-1 -15.8.
For O=C(C1CCCCC1)N(Cc1nc2sc3c(c2c(=O)[nH]1)CCCC3)Cc1cccs1 the results were HIV RNase H inh-1 1.6.
CCOC(=O)CSC1=C(C#N)C(c2ccc(OC)cc2)C2=C(CC(C)(C)CC2=O)N1 (stereo not given) was read as HIV RNase H inh-1 1.2.
Screening COCCNC(=O)C(C)OC(=O)c1cc2occc2n1C (stereo not given) returned HIV RNase H inh-1 2.2.
For C=CCNC(=O)c1c(N)n(-c2ccc3c(c2)OCO3)c2nc3ccccc3nc12 the results were HIV RNase H inh-1 57.1* and HIV RNase H inh-2 53.9*.
For CSc1nnc(-c2ccco2)c(-c2ccco2)n1 the results were HIV RNase H inh-1 76.8* and HIV RNase H inh-2 43.3.
`N#CC1=C(N)Oc2c(oc(CO)cc2=O)C1c1cccs1` (stereo not given) gave HIV RNase H inh-1 4.2.
`COc1ccccc1N(C)S(=O)(=O)c1ccc(C(=O)OCC(=O)NCc2ccco2)cc1` gave HIV RNase H inh-1 -7.0.
`O=C1OCCC1Sc1nc(-c2ccccc2)cs1` (stereo not given) gave HIV RNase H inh-1 -27.1.
Screening CC(NC(=O)C1CCCCC1)C(c1cccs1)N1CCN(C)CC1 (stereo not given) returned HIV RNase H inh-1 -5.0.
`CCOC(=O)c1c(C)oc2c1c(C(c1ccncc1)N1CCOCC1)c(O)c1ccccc12` (stereo not given) gave HIV RNase H inh-1 68.2* and HIV RNase H inh-2 5.6.
`Cc1cc(NC(=O)CN2CCN(Cc3ccccc3)CC2)nc2c1c(=O)oc1ccccc12` gave HIV RNase H inh-1 11.9.
CCOC(=O)N1CCC(N2Cc3cccc(C(=O)NCc4ccc5c(c4)OCO5)c3C2=O)CC1 was read as HIV RNase H inh-1 -1.4.
For c1ccc(-c2nnc3sc(Cc4cccs4)nn23)cc1 the results were HIV RNase H inh-1 0.3.
`CN(C)c1nc(Oc2ccc(N)cc2)nc(N(C)C)n1` gave HIV RNase H inh-1 -7.0.
For CCCCNC(=O)c1ccc2c(c1)N(CC)C(=O)c1ccccc1S2(=O)=O the results were HIV RNase H inh-1 -7.1.
CCOC(=O)c1c(NC(N)=O)sc(C)c1C was read as HIV RNase H inh-1 -24.1.
Screening COc1ccc(C2=NO[C@@H]3C(=O)N(c4cccc(C)c4C)C(=O)[C@H]23)cc1OC returned HIV RNase H inh-1 6.4.
Screening COc1ccc(Cc2nnc3n2N=C(c2cc4ccccc4o2)CS3)cc1OC returned HIV RNase H inh-1 70.8* and HIV RNase H inh-2 46.6.
`COc1ccc(CCNC(=O)CSc2nnnn2-c2ccccc2OC)cc1OC` gave HIV RNase H inh-1 -12.4.
Cc1ccc(-n2nc(C)c3c2OC(N)=C(C#N)C3c2ccc(F)cc2)cc1 (stereo not given) was read as HIV RNase H inh-1 40.2.
CC(=O)c1cccc(NC(=O)c2cc(-c3ccc(C)cc3)on2)c1 was read as HIV RNase H inh-1 52.3* and HIV RNase H inh-2 56.8*.
`Cc1cc(C)c2cc(C#N)c(SCC(=O)NCc3ccco3)nc2c1` gave HIV RNase H inh-1 72.0* and HIV RNase H inh-2 35.2.
Screening OCCN1CCN(c2ncnc3c2sc2nc(N4CCOCC4)c4c(c23)CCC4)CC1 returned HIV RNase H inh-1 -24.0.
`O=C(O)c1ccc(Cl)c2c1C1C=CCC1C(c1ccccn1)N2` (stereo not given) gave HIV RNase H inh-1 83.3* and HIV RNase H inh-2 -1.6.
Screening CCN(CC)C(=O)CSc1ccccc1N returned HIV RNase H inh-1 7.0.
Screening COc1ccc(OC)c(S(=O)(=O)N2CCC(C(=O)N3CCc4ccccc4C3)CC2)c1 returned HIV RNase H inh-1 -49.1.
Screening O=C(CN1C(=O)COc2ccccc21)N(Cc1ccccc1)Cc1ccccn1 returned HIV RNase H inh-1 84.2* and HIV RNase H inh-2 39.4.
CCCc1cc(=O)[nH]c(/N=C(/NC(=O)C(C)N2C(=O)c3ccccc3C2=O)Nc2ccccc2)n1 (stereo not given) was read as HIV RNase H inh-1 1.7.
Screening CC(=O)C1C(c2ccc(F)c(F)c2)NC(=O)NC1(O)C(F)(F)F (stereo not given) returned HIV RNase H inh-1 -5.7.
`COC(=O)c1sc(NC(C)=O)c(C(=O)OC)c1C` gave HIV RNase H inh-1 57.7* and HIV RNase H inh-2 0.0.
`S=C(c1ccc(-c2cc(Cl)ccc2Cl)o1)N1CCOCC1` gave HIV RNase H inh-1 -39.4.

Source: PubChem BioAssay (University of Pittsburgh Molecular Library Screening Center)
